Laboratory results published in the supplement of paper PMC12819154, “High-throughput peptide-centric local stability assay extends protein–ligand identification to membrane proteins, tissues and bacteria” (Nature Structural & Molecular Biology, 2025).

Each target was assayed with Nc1ncnc2c1ncn2[C@@H]1O[C@H](COP(=O)(O)OP(=O)(O)OP(=O)(O)O)[C@@H](O)[C@H]1O [adenosine 5'-triphosphate] (assay: log2 fold change of tryptic peptide abundance, ligand vs vehicle (limited proteolysis) (log2 ratio); higher = more trypsin-susceptible (destabilized)). Settings: ligand concentration: 5 mM; sample: E. coli desalted lysate; replicate design: treated before aliquoting.
Protocol: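 HT-PELSA: desalted E. coli K-12 BW25113 lysate (with 12 mM MgCl2) incubated with 5 mM ATP (pH 7) or water for 30 min at 25 C, then a 4 min trypsin pulse at 22 C. Peptides were quantified by DIA-MS (4 replicates). Value is the peptide log2 fold change (treated/control); negative = stabilized. Scale: negative = ligand-stabilized region.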
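Also: lysate desalted by size exclusion to strip endogenous ATP, peptide intensities built from DIA-NN precursor signals, and peptides missing any value discarded before comparison.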

Row | Target | log2 fold change
1 | UniProt Q46889 (peptide sequence: LQQEGYR, peptide start residue: 188) | -0.564
2 | UniProt P37751 (peptide sequence: SQLTDDDSQFK, peptide start residue: 183) | -0.401
3 | UniProt P80668 (peptide sequence: TAADHLTR, peptide start residue: 261) | -1.12
4 | UniProt P46837 (peptide sequence: AEDEAINVFAR, peptide start residue: 303) | 0.79
5 | UniProt P39829 (peptide sequence: SANPSPGNKK, peptide start residue: 364) | -0.412
6 | UniProt P0AF96 (peptide sequence: AHVTAETPK, peptide start residue: 26) | -0.321
7 | UniProt P33593 (peptide sequence: VLALVGGSGSGK, peptide start residue: 31) | -0.833
8 | UniProt P0A9P6 (peptide sequence: RFMKEPQEVR, peptide start residue: 200) | -2.4
9 | UniProt P76035 (peptide sequence: TIATFQAYLGHPVR, peptide start residue: 176) | 0.609
10 | UniProt P0A9M8 (peptide sequence: LSVFKPIAQPRTGGDAPDQTTTIVR, peptide start residue: 34) | 2.79
11 | UniProt P0AFZ1 (peptide sequence: NELEDLLEK, peptide start residue: 6) | 0.67
12 | UniProt P77721 (peptide sequence: VVSTGGELNK, peptide start residue: 138) | -0.442
13 | UniProt P00363 (peptide sequence: VSQAFWHEWR, peptide start residue: 291) | -0.722
14 | UniProt P75745 (peptide sequence: QLLWGNR, peptide start residue: 167) | -0.312
15 | UniProt P39310 (peptide sequence: VWHAPDNFR, peptide start residue: 14) | -0.8
16 | UniProt P13009 (peptide sequence: DQVEDYAR, peptide start residue: 1198) | -1.27

Row | Target | log2 fold change
17 | UniProt P45577 (peptide sequence: VAGEMNLSKTQLR, peptide start residue: 46) | 0.623
18 | UniProt P64636 (peptide sequence: EDTIPFLEALK, peptide start residue: 96) | 0.412
19 | UniProt P10371 (peptide sequence: DYGNDPLPR, peptide start residue: 26) | -0.955
20 | UniProt P45527 (peptide sequence: KLQEAVSFVHQHRR, peptide start residue: 46) | 0.779
21 | UniProt P00760 (peptide sequence: LKSAASLNSR, peptide start residue: 113) | 0.367
22 | UniProt P25748 (peptide sequence: IGYLSSSHGIEDDAMRK, peptide start residue: 179) | 0.977
23 | UniProt P77202 (peptide sequence: TLNIIMGNK, peptide start residue: 240) | 0.511
24 | UniProt P0A8F8 (peptide sequence: AILYGDKITPSMAK, peptide start residue: 550) | -0.631
25 | UniProt P75736 (peptide sequence: SFVDGEWR, peptide start residue: 165) | -1.28
26 | UniProt P45568 (peptide sequence: ESLVTCGR, peptide start residue: 126) | 0.779
27 | UniProt P11664 (peptide sequence: GAPETFDVAK, peptide start residue: 101) | -1.46
28 | UniProt P37903 (peptide sequence: VHVHVEEGSPKDR, peptide start residue: 86) | -1.8
29 | UniProt P02358 (peptide sequence: TKHAVTEASPMVK, peptide start residue: 92) | 0.374
30 | UniProt P00509 (peptide sequence: VWVSNPSWPNHK, peptide start residue: 123) | -1.24
31 | UniProt P06999 (peptide sequence: IYAYLSR, peptide start residue: 303) | -2.25
